High-throughput results from PubChem.
G9a inh = G9a (human) methyltransferase inhibition | Q96KQ7 | G9a H3K9 monomethylation, AlphaScreen, 2 h | Potency, µM (series often up to 102 µM), for inactives: at the top dose activity, negative = inhibition, most hits filed as inhibitors | actives 8.8% (n = 350,000); note: potency is the fitted concentration of half-maximal effect; % is set by controls: 0 for no effect and ±100 for the full control effect; nearly all actives have a fitted effect of over 75% in size
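Readings reflect AlphaScreen signal from monomethyl-H3K9 antibody detection. HMT at 20 nM; substrate b-H3K9 500 nM; cofactor SAM 20 uM; 2 h RT reaction; compounds tested as titrations in qHTS with 15 min preincubation.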
BAZ2B inh = blocks human BAZ2B. Q9UIF8. AlphaScreen BAZ2B-H3K14Ac peptide displacement. Potency, µM (series often up to 114 µM), for the others: at the highest dose activity change, negative = inhibition, most hits filed as inhibitors. actives 4.4% (n = 360,000); note: potency is the fitted concentration of half-maximal effect; % is set by controls: 0 for no effect and ±100 for the full control effect; nearly all actives have a fitted effect of over 60% in size
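BAZ2B 50 nM plus b-H3(5-23)K14Ac 50 nM, PBS pH 7.4/0.01% Tween-20, 30 min RT; compound added (max 110 uM), 30 min RT; streptavidin donor/Ni-chelate acceptor beads 10 ug/mL final, 20 min dark; AlphaScreen read.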
CtBP-E1A inh = CtBP/E1A binding inhibition. AlphaScreen GST-E1A/His-CtBP binding, 1536-well; stronger effect = lower value. activity change, % (concentration not given with the values). actives 0.49% (n = 340,000). AID 651724; in the data active = activity change below about -65%; inconclusive = mostly about -30% to -63%; note: % is set by controls: 0 for no effect and ±100 for the full control effect
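Steps: dispense buffer (Tris pH 8.0, NaCl 300 mM, TCEP 1 mM, BSA, Tween 20); add 5X protein mix (GST-E1A, His-CtBP, 125 nM each); pin 23 nL compound; 2 h at 37 °C, dark; add 5X beads (50 ug/mL); 1 h; read.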
Six1-Eya2 inh = blocks human Six1 binding to Eya2. AlphaScreen GST-Six1/His-Eya2 binding, biochemical; stronger effect = lower value. actives 0.56% (n = 360,000). Q15475+O00167. activity change, % (test concentration not listed); in the data active = activity change below about -65%; inconclusive = mostly about -30% to -63%; note: % is set by controls: 0 for no effect and ±100 for the full control effect
Target sequence (O00167 whole entry, looked up): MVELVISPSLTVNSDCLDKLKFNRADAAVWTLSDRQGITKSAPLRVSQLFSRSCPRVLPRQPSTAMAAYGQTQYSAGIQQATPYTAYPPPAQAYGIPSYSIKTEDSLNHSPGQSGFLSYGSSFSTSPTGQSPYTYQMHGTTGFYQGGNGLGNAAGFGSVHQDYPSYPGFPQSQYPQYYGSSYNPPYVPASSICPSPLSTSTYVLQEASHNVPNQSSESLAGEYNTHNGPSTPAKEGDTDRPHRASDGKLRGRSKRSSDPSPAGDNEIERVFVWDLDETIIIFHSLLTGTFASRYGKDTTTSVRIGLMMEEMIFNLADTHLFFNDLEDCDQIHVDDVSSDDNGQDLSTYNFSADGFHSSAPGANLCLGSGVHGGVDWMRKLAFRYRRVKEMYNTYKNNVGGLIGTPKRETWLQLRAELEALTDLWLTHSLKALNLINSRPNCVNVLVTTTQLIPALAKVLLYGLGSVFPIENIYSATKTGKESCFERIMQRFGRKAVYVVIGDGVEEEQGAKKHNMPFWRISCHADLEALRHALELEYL
Target sequence (Q15475 whole entry, looked up): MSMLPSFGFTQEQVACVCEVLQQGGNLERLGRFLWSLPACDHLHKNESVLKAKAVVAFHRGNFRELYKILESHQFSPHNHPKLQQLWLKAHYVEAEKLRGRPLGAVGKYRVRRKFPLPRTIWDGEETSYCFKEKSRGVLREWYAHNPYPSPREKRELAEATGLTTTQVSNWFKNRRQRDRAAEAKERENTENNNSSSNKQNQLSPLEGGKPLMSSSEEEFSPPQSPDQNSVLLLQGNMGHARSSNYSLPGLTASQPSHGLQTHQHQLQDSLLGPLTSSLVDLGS
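GST-Six1 + His-Eya2 (5X stock: 250/500 nM); Tris pH 8.0, 300 mM NaCl, 0.05% BSA, 0.02% Tween 20; GSH donor/Ni acceptor beads; 1 h 37 °C dark; AlphaScreen readout.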
JMJD2A Tudor = blocks the human JMJD2A Tudor domain. O75164. AlphaScreen JMJD2A-Tudor / H3K4me3 peptide binding. Potency, µM (doses to about 114 µM), without a hit: at the highest dose activity change, negative = inhibition, actives largely listed as inhibitors. actives 4.4% (n = 390,000). AID 504339; note: potency is the fitted concentration of half-maximal effect; % is set by controls: 0 for no effect and ±100 for the full control effect; nearly all actives have a fitted effect of over 50% in size
HP1b binding inh = HP1-beta chromodomain-methylated histone interaction inhibition; AlphaScreen HP1-beta / biotin-H3K9me3 peptide binding; Potency, µM (series often up to 114 µM), inactives show at the highest dose activity change, negative = inhibition, actives largely listed as inhibitors; AID 540317; actives 0.56% (n = 390,000); P83916; note: potency is the fitted concentration of half-maximal effect; nearly all actives have a fitted effect of over 70% in size
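AlphaScreen: HP1-beta (50 nM) preformed 30 min with biotin-H3(1-18)K9me3 peptide (50 nM) in PBS pH 7.4, 0.01% Tween-20. Compound added for 30 min at RT, then streptavidin donor/nickel chelate acceptor beads (10 ug/mL) for 30 min.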
* hit, by the source's call; [ ] = remark or other dose. Rows were chosen to be rich in hits. Some 10% of all compounds tested hit in one or more screens of this group. Unless noted, calls come from the whole dose curve; as a rule, active = well fitted inhibition curve with a large enough effect; inconclusive = small, poorly fitted or top-dose-only effect; inactive = no such curve, though single readings can be large or run the other way.

For Cc1cccc(C)c1NC(=O)N1C(C(=O)O)CSC1C(=O)O (stereo not given) the results were G9a inh inconclusive, BAZ2B inh inconclusive, CtBP-E1A inh 0, Six1-Eya2 inh 6, JMJD2A Tudor 18µM* and HP1b binding inh -6%.
`COc1ccc2c(c1)NC(c1ccc(N(C)C)cc1)c1cccn1-2` (stereo not given) gave G9a inh 79µM*, BAZ2B inh -3%, CtBP-E1A inh 35, Six1-Eya2 inh 21, JMJD2A Tudor 21% and HP1b binding inh 102%.
`Cn1nc(-c2ccc(OCC(=O)Nc3cccc(C(F)(F)F)c3)cc2)c2ccccc2c1=O` gave G9a inh 4%[59 µM], BAZ2B inh -31%, JMJD2A Tudor -20% and HP1b binding inh 16%.
`Cc1cccc(NNC(=O)C2CCC2)c1` gave G9a inh 32µM*, BAZ2B inh 1%, Six1-Eya2 inh 5, JMJD2A Tudor 3% and HP1b binding inh 60%.
Screening c1ccc(-c2nc(NCc3ccco3)c3oc4ccccc4c3n2)cc1 returned G9a inh inconclusive, BAZ2B inh inconclusive, CtBP-E1A inh 5, Six1-Eya2 inh -2, JMJD2A Tudor 89µM* and HP1b binding inh 9%.
Screening CCN(CC)c1ccc(N=Nc2ncn[nH]2)cc1 returned G9a inh 1µM*, CtBP-E1A inh -74*, Six1-Eya2 inh -69*, JMJD2A Tudor inconclusive and HP1b binding inh 10%.
Screening O=C(O)c1ccc(NS(=O)(=O)c2ccc3c(c2)C(=O)c2ccccc2C3=O)cc1 returned G9a inh 45µM*, BAZ2B inh -35%, CtBP-E1A inh inconclusive, Six1-Eya2 inh -72*, JMJD2A Tudor -20% and HP1b binding inh 24%.
CCCn1c(-c2ccncc2)n[nH]c1=S was read as G9a inh inconclusive, BAZ2B inh 5%, CtBP-E1A inh -6, Six1-Eya2 inh -7, JMJD2A Tudor 7.9µM* and HP1b binding inh 6%.
CCN(c1ccccc1)S(=O)(=O)c1ccc(OC)c(NC(=O)c2c(C)noc2C)c1 was read as G9a inh -39%, BAZ2B inh 3%, CtBP-E1A inh 1, Six1-Eya2 inh -1, JMJD2A Tudor 1% and HP1b binding inh 22%.
Screening O=C(Oc1ccc2c(c1)OCO2)c1cc2c(s1)CCC2 returned G9a inh -31%[59 µM], BAZ2B inh -126%, CtBP-E1A inh 15, Six1-Eya2 inh -2, JMJD2A Tudor 32µM* and HP1b binding inh inconclusive.
Screening CCN(CC)N=Nc1[nH]nc2nc(C)cc(C)c12 returned BAZ2B inh 0%, CtBP-E1A inh -5, Six1-Eya2 inh 3, JMJD2A Tudor -23%[11.4 µM] and HP1b binding inh -11%.
Screening O=C(CSCc1ccccc1)Nc1cccc(F)c1 returned G9a inh 9%[59 µM], BAZ2B inh 4%, CtBP-E1A inh 4, Six1-Eya2 inh -1, JMJD2A Tudor 45µM* and HP1b binding inh 22%.
`CC(C)c1ccc(CN2CCC2(C)C(=O)Nc2cnc3ccccc3c2)cc1` (stereo not given) gave CtBP-E1A inh 2 and Six1-Eya2 inh 0.
Screening Cc1nc2c(cc(Oc3ccc(S(=O)(=O)N4CCOCC4)cn3)c3ccsc32)s1 returned G9a inh 71µM*, BAZ2B inh 1%, CtBP-E1A inh 0, Six1-Eya2 inh -6, JMJD2A Tudor -17% and HP1b binding inh 23%.
NS(=O)(=O)c1ccc(N=Nc2c(=O)[nH]n3c(=O)c4c([nH]c23)CCCC4)cc1 was read as BAZ2B inh 28µM*, CtBP-E1A inh -10, Six1-Eya2 inh -12, JMJD2A Tudor -36% and HP1b binding inh -31%.
Cc1cc(C)nc(-n2ncc3c2CC(c2cccc(Cl)c2)CC3=O)n1 (stereo not given) was read as G9a inh 25%, BAZ2B inh -2%, CtBP-E1A inh -11, Six1-Eya2 inh 0, JMJD2A Tudor -23% and HP1b binding inh 31%.
Screening CCc1cccc(CC)c1NC(=O)c1ccc2c(c1)CCN2S(=O)(=O)c1ccccc1 returned G9a inh 2.5µM*, BAZ2B inh 1%, JMJD2A Tudor -12% and HP1b binding inh 7%.
For Cc1ccc(C(=O)O)cc1NC(=O)C1=CSCCO1 the results were G9a inh 50µM*, BAZ2B inh -7%, Six1-Eya2 inh 19, JMJD2A Tudor 14% and HP1b binding inh 53%.
`CCCCSc1cc(C)nc(N)n1` gave G9a inh 3%, BAZ2B inh -1%, CtBP-E1A inh 4, Six1-Eya2 inh 0, JMJD2A Tudor -4% and HP1b binding inh 45%.
Screening CCCOc1ccc(C(=O)NNC(=S)NC(=O)c2ccccc2)cc1 returned G9a inh inconclusive, BAZ2B inh -25%, Six1-Eya2 inh -14, JMJD2A Tudor inconclusive and HP1b binding inh 1%.
`COc1cc(/C=C(\NC(C)=O)C(=O)Nc2cccc(O)c2)ccc1OC(C)=O` gave G9a inh inconclusive, BAZ2B inh 4%, CtBP-E1A inh 1, Six1-Eya2 inh 8, JMJD2A Tudor -3% and HP1b binding inh 36%.
`c1ccc2cc(-c3cc4ccccn4c3)ccc2c1` gave G9a inh 35µM*, BAZ2B inh inconclusive, CtBP-E1A inh 6, Six1-Eya2 inh -5, JMJD2A Tudor inconclusive and HP1b binding inh -25%.
Screening Cc1cc(C)c(C(=O)COC(=O)c2cc([N+](=O)[O-])ccc2N2CCOCC2)cc1C returned G9a inh 16µM*, BAZ2B inh -25%, CtBP-E1A inh 12, Six1-Eya2 inh -7, JMJD2A Tudor -26% and HP1b binding inh 18%.
`COc1cccc(OC)c1C1=Nn2c(nnc2-c2ccccc2O)SC1` gave JMJD2A Tudor -12%.
`O=C(CSc1ccsc1[N+](=O)[O-])NCc1ccccc1` gave G9a inh 50µM*, BAZ2B inh inconclusive, CtBP-E1A inh 0, Six1-Eya2 inh 4, JMJD2A Tudor -33% and HP1b binding inh 5%.
`COc1ccc(NC(=O)CSC2=C(C#N)C(c3ccco3)C3=C(CCCC3=O)N2)c(OC)c1` (stereo not given) gave G9a inh 45µM*, BAZ2B inh 79µM*, CtBP-E1A inh -22, Six1-Eya2 inh -25, JMJD2A Tudor -28% and HP1b binding inh -9%.
O=C(NCc1ccco1)c1cccc(NS(=O)(=O)c2cccc(F)c2)c1 was read as G9a inh -11%[59 µM], BAZ2B inh -27%, CtBP-E1A inh 21, Six1-Eya2 inh 5, JMJD2A Tudor -8% and HP1b binding inh 26%.
